DT40 TDP1 CPT: growth inhibition of DT40 Tdp1-/-;hTDP1 cells with camptothecin (screen for TDP1 inhibitors). 420,000 compounds, 12% hits. AID 686979. chicken DT40 Tdp1-/-;hTDP1 cells + 20 nM CPT, ATP luminescence, 48 h. Potency, µM (highest dose often 46.2 µM), without a hit: at the top dose activity change, negative = growth inhibition, hits mostly inhibitors; further: potency means the concentration at half of the fitted maximal effect; on the % scale 0 is the no-effect control and ±100 the full control effect; nearly all actives have a fitted effect of over 55% in size
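Chicken DT40 Tdp1-/- cells stably complemented with human TDP1 were seeded at 400 cells/well in medium containing 20 nM camptothecin, exposed to pin-transferred compounds, and grown at 37 °C for at least 48 hr. Viability was read as ATP luminescence.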
IL1B secr inh: inhibitors of inflammasome signaling (IL-1 beta secretion); THP-1 LPS/ATP IL-1B secretion, AlphaLISA, 16 h; stronger effect = lower value; activity change, % at 57.5 µM; 360,000 compounds, 4.7% hits; AID 743279; in the data active means activity change below about -50%; inconclusive means mostly about -30% to -49%; further: on the % scale 0 is the no-effect control and ±100 the full control effect
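Secreted IL-1B measured by AlphaLISA bead assay after 16 h compound exposure of THP-1 cells; compounds (final up to 57.5 uM) added 1 h before LPS (250 ng/mL) and ATP (1.25 mM) stimulation; lower signal means less secretion.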
DT40 TDP1 no CPT: qHTS for Inhibitors of human tyrosyl-DNA phosphodiesterase 1 (TDP1): qHTS in cells in absence of CPT; 420,000 compounds, 15% hits; DT40 Tdp1-/- hTDP1 cells, no CPT, ATP luminescence, 48 h; Potency, µM (series often up to 46.2 µM), without a hit: at the top dose activity change, negative = growth inhibition, actives largely listed as inhibitors; further: potency means the concentration at half of the fitted maximal effect; on the % scale 0 is the no-effect control and ±100 the full control effect; nearly all actives have a fitted effect of over 55% in size
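A cellular qHTS used chicken DT40 cells lacking endogenous Tdp1 but carrying stably transfected human TDP1. Compounds were applied without camptothecin, and cell growth kinetics were judged by ATP-dependent luminescence after ≥48 hr.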
HepG2 viability: counter-screen for TGF-b inhibitors: cytotoxicity in HepG2 cells; HepG2 CAGA-GFP viability, ATP luminescence, 18 h; Potency, µM (highest dose often 46.1 µM), for inactives: at the top dose activity change, negative = cytotoxicity, usual class: cytotoxic; 410,000 compounds, 0.76% hits; further: potency means the concentration at half of the fitted maximal effect
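CellTiter-Glo luminescence gave cytotoxicity after 18 hours at 37 degrees C. The cells were HepG2 CAGA-GFP in 1% FBS DMEM, stimulated with 500 pg/mL TGF-beta after compound addition. %Activity was normalised to no-cell wells (complete cell-killing) and DMSO (no toxicity), and curves were fitted and classified.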
TGFb SMAD3 inh: inhibitors of TGF-b signaling; HepG2 CAGA-GFP TGF-b/SMAD3 reporter, GFP fluorescence, 18 h; TGF-beta stimulated, 500 pg/mL final; Potency, µM (titrated, usually from 46.1 µM), for inactives: at the highest dose activity, negative = inhibition, actives largely listed as inhibitors; 410,000 compounds, 1.2% hits; further: potency means the concentration at half of the fitted maximal effect; on the % scale 0 is the no-effect control and ±100 the full control effect; nearly all actives have a fitted effect of over 65% in size
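TGF-beta reporter screen: HEPG2 CAGA-GFP, 1% FBS, 500 pg/mL TGF-beta final, 18 h; per-cell GFP summed per well; curves fitted and categorized by class.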
TDP1 block: inhibitors of human tyrosyl-DNA phosphodiesterase TDP1; Q9NUW8; recombinant TDP1, AlphaScreen DNA substrate cleavage; Potency, µM (top dose mostly 130 µM), without a hit: at the highest dose activity change, negative = inhibition, most hits filed as inhibitors; 350,000 compounds, 0.28% hits; AID 485290; further: potency means the concentration at half of the fitted maximal effect; on the % scale 0 is the no-effect control and ±100 the full control effect; nearly all actives have a fitted effect of over 40% in size
Target sequence (Q9NUW8 whole entry, looked up): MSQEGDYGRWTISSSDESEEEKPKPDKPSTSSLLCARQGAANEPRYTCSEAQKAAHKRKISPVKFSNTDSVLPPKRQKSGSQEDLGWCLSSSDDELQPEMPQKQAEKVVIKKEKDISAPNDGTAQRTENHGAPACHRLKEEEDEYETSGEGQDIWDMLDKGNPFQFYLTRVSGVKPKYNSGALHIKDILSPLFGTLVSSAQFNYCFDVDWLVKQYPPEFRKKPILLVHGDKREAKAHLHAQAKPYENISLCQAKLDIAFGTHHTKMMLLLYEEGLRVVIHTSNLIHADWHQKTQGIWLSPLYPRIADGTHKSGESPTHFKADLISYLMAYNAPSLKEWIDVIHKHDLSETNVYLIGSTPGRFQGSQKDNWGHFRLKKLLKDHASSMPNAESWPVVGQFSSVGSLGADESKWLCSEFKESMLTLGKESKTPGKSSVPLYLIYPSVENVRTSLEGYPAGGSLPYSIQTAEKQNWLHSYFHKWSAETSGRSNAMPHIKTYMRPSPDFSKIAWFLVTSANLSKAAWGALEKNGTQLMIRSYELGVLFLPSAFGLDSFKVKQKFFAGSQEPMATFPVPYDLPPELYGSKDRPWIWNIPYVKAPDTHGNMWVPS
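Recombinant E. coli-expressed Tdp1 (1 nM) preincubated with compound 15 min at RT, then 5'-biotin/3'-phosphotyrosine-FITC DNA substrate (15 nM) added for 5 min. AlphaScreen beads (10 ug/ml) added, 10 min RT; tyrosine-FITC cleavage read as signal loss.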
An asterisk follows results filed as active; ? = inconclusive; nt = not tested or not shown; [ ] = remark or other dose. This is a sample that favours compounds with a hit; in the whole collection about 19% have one here. Unless noted, the call rests on the fitted dose curve; in most records, active means well fitted curve in the direction sought with a large enough effect; inconclusive means small, poorly fitted or top-dose-only effect, or another doubt; inactive means no such curve, though single readings can be large; an effect the other way counts as inactive or inconclusive.

SMILES | DT40 TDP1 CPT | IL1B secr inh | DT40 TDP1 no CPT | HepG2 viability | TGFb SMAD3 inh | TDP1 block
CN(C)c1ccc(NS(=O)(=O)c2ccc(Cl)cc2)cc1 | 18µM* | -1 | ? | -20% | ? | 0%
COc1ccc(Cn2c(=O)n(-c3ccc(C)cc3)c(=O)c3c2c2cc(C)ccc2n3C)cc1 | -18% | nt | -14% | -47% | -2% | 6%
Cc1c(C(=S)Nc2ccccc2)cnn1-c1ccccc1 | 21µM* | -29 | -23% | -23% | ? | -2%
O=C(CCCN1C(=O)c2cccc3cccc(c23)C1=O)N1CCN(c2ccccc2)CC1 | ? | -11 | ? | -27% | 3% | 3%
Cc1cccc(-c2nc3scc(CCNS(=O)(=O)c4ccc5c(c4)OCCO5)n3n2)c1 | 23µM* | nt | ? | -7% | ? | 0%
COc1cc2c(cc1OC)CN(C(=O)COc1ccccc1C#N)CC2 | 21µM* | -74* | 12µM* | -41% | ? | nt
CCOc1ccccc1N1CCN(C(=O)C2c3ccccc3Oc3ccccc32)CC1 | 23µM* | -9 | 23µM* | 3% | ? | 4%
CCOc1ccc(NC(=O)Cn2c(=O)n(Cc3ccc4c(c3)OCO4)c(=O)c3ccc(C(=O)NC4CCCCC4)cc32)cc1 | 2.6µM* | nt | 4.6µM* | -13% | -2% | 0%
COc1ccc(NS(=O)(=O)c2cc(NC(=O)c3cccnc3Cl)ccc2N2CCCC2)cc1 | ? | -17 | ? | -7% | -30% | 8%
COc1cc(C2=NOC(C(=O)NCc3ccc(F)cc3)C2)cc(OC)c1OC (stereo not drawn) | 0.82µM* | 25 | 0.58µM* | -9% | -22% | -9%
O=C(NNC(=S)NC1CCCCC1)c1ccc2c(c1)OCO2 | ? | 21 | 18µM* | -22% | -13% | 3%
COc1ccccc1C(=O)NCCN=C1NS(=O)(=O)c2ccccc21 | 17% | -26 | -10% | 14% | 15% | nt
Cc1sc(NC(=O)C2C3CCC(C3)C2C(=O)O)c(C(N)=O)c1-c1ccc(C(C)(C)C)cc1 (stereo not drawn) | ? | -2 | 12µM* | 12% | 0% | 4%
COc1ccc(Nc2oc(/C=C/c3cccc(OC)c3)nc2C#N)cc1 | 18µM* | nt | ? | -22% | -36% | 5%
CC(C)(C)n1ncc2c(=O)n(Cc3ccc(Cl)c(C(F)(F)F)c3)cnc21 | nt | nt | nt | 2% | 2% | nt
COc1cccc(CNC(=O)c2cc(-c3cccs3)nc3ccccc23)c1 | -14% | nt | -26% | -4% | 0% | 1%
Cc1cc(C)cc(NC(=O)c2ncn(-c3ccccc3)n2)c1 | -21% | nt | ? | -4% | 10% | 2%[12.3 µM]
O=C(Nc1nnc(S(=O)(=O)N2CCc3ccccc32)s1)c1ccccc1 | ? | nt | ? | -39% | ? | 4%
CCCOC(=O)c1cccc(NC(=O)C(C)(C)C)c1 | ? | 0 | ? | -8% | 3% | 5%
O=C(Nc1ccccc1-c1ccccc1)c1ccc(=O)[nH]n1 | -27% | -2 | -25% | -28% | 0% | nt
Cc1ccc2c(=O)cc(C(=O)N(Cc3ccc(N(C)C)cc3)C3CCS(=O)(=O)C3)oc2c1 (stereo not drawn) | -21% | nt | ? | 3% | -4% | 7%
Cc1ccccc1C(=O)N1CCN(c2ccc([N+](=O)[O-])c(NCc3ccco3)c2)CC1 | ? | -11 | ? | -33% | -13% | 8%
Cc1cccc(-c2cccc(NC(=O)C3CCCN(C(=O)c4csc(C)n4)C3)c2)c1 (stereo not drawn) | 1.5µM* | ? | 1.3µM* | -25% | ? | 3%
O=C(N/N=C/c1ccccn1)c1cc(-c2ccccc2)nc2ccccc12 | ? | 0 | 16µM* | -22% | 10µM* | nt
CCN1CCN(c2ccc(S(=O)(=O)N3CCCCC3)cc2NC(=O)COc2ccc(Cl)c(C)c2)CC1 | 16µM* | -12 | 13µM* | 6% | 0% | 6%
SMILES | DT40 TDP1 CPT | IL1B secr inh | DT40 TDP1 no CPT | HepG2 viability | TGFb SMAD3 inh | TDP1 block
CC1=C(C)CC(C(=O)NCc2ccc3c(c2)OCO3)C(C(=O)O)C1 (stereo not drawn) | -14% | 1 | ? | -2% | -3% | 0%
OCC1(CCOc2ccccc2)CCN(Cc2ccccc2OC(F)F)CC1 | -27% | -79* | ? | -22% | -1% | 2%
COc1ccc(C)cc1NC(=O)NC1CCCCCCC1 | ? | -8 | ? | -8% | 0% | 4%
CC(Oc1ccccc1)C(=O)NC1=NCCS1 (stereo not drawn) | 5% | ? | -8% | -8% | -5% | 3%
COc1ccc(OC)c(CC2C(=O)Nc3ccc(Br)cc32)c1 (stereo not drawn) | 10µM* | nt | 7.3µM* | -53% | ? | 8%
CS(=O)(=O)Nc1cccc(NC(=O)c2cccc3c(-c4ccc(F)c(F)c4)coc23)c1 | 15µM* | ? | ? | -21% | -37% | nt
COc1ccc(-c2cc3ccc(O)c(CN4CCC(C)CC4)c3oc2=O)cc1OC | -17% | nt | ? | 7% | -11% | 3%
CCN(C[C@H]1N[C@@](C)(C(=O)OC)[C@H]2C(=O)N(Cc3ccccc3)C(=O)[C@@H]12)C(=O)c1ccc(C(C)(C)C)cc1 | ? | -10 | 16µM* | -10% | -13% | 3%
CN(C)c1ccc(CN(CC2CCCO2)C(=O)COc2ccccc2Cl)cc1 (stereo not drawn) | ? | nt | 18µM* | -20% | -16% | 9%
Cc1ccc(CNC(=O)CCCc2nnc3n(CC(C)C)c(=O)c4sccc4n23)cc1 | ? | nt | ? | -13% | -15% | 3%
COc1ccccc1N1CCN(c2ccc3c(c2)S(=O)(=O)c2cccc(C(=O)NCc4cccc(F)c4)c2C3=O)CC1 | ? | -10 | 1.6µM* | -30% | 3% | nt
O=[N+]([O-])c1ccc(NNC(=S)Nc2ccccc2)cc1 | 4.5µM* | -18 | 2.8µM* | -35% | ? | 11%
CC(C)CCNC(=O)C(=O)Nc1c2c(nn1-c1ccc(Cl)cc1)CSC2 | 26µM* | nt | 12µM* | -2% | -7% | 10%
COc1ccccc1C1CN(Cc2cccc3c2OCO3)Cc2ccccc2O1 (stereo not drawn) | -124%[9.04 µM] | nt | -18% | nt | nt | nt
NC(=O)c1ccc(N2CCNC(=O)C2)c([N+](=O)[O-])c1 | 0% | ? | 15% | 23% | 9% | -4%[0.0935 µM]
COc1ccc(S(=O)(=O)N2CCOCC2)cc1NC(=O)/C=C/c1ccccc1 | -22% | -52* | -19% | -1% | -3% | 2%
COc1ccc(NC(=O)/C(C#N)=C/C=C/c2ccco2)cc1 | 8.2µM* | -67* | 9.2µM* | -54% | ? | 2%
CC1(C)CC2CC(C)(CN2S(=O)(=O)c2ccc(C(=O)Nc3cccc(S(=O)(=O)N4CCOCC4)c3)cc2)C1 (stereo not drawn) | 4.1µM* | -21 | 5.8µM* | -23% | ? | -3%

Assay outcomes (PubChem BioAssay)
